Assay outcomes: PubChem BioAssay, National Center for Advancing Translational Sciences (NCATS)
IL1B secr inh: inflammasome signaling inhibition, IL-1 beta readout; THP-1 LPS/ATP IL-1B secretion, AlphaLISA, 16 h; active compounds read low; activity change, % at 57.5 µM; actives 4.7% (n = 360,000); in the data active = activity change below about -50%; inconclusive = mostly about -30% to -49%; note: % is set by controls: 0 for no effect and ±100 for the full control effect
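Secreted IL-1B measured by AlphaLISA bead assay after 16 h compound exposure of THP-1 cells; compounds (final up to 57.5 uM) added 1 h before LPS (250 ng/mL) and ATP (1.25 mM) stimulation; lower signal means less secretion.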
TDP1 cell noCPT: qHTS for Inhibitors of human tyrosyl-DNA phosphodiesterase 1 (TDP1): qHTS in cells in absence of CPT; Potency, µM (series often up to 46.2 µM), without a hit: at the top dose activity change, negative = growth inhibition, usual class: inhibitors; DT40 Tdp1-/- hTDP1 cells, no CPT, ATP luminescence, 48 h; actives 15% (n = 420,000); note: potency is the fitted concentration of half-maximal effect; % is set by controls: 0 for no effect and ±100 for the full control effect; nearly all actives have a fitted effect of over 55% in size
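Stably hTDP1-transfected Tdp1-null chicken DT40 cells were treated with library compounds minus camptothecin and grown for at least 48 hr at 37 °C, after which cellular ATP was quantified by luminescence.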
S-ASM inh: human S-ASM enzyme inhibition; placental ASM, HMU-PC fluorogenic substrate, 60 min; actives 0.006% (n = 340,000); P17405; AID 504937; Potency, µM (series often up to 57.5 µM), for the others: at the highest dose activity change, negative = inhibition, usual class: inhibitors; note: potency is the fitted concentration of half-maximal effect
Target sequence (P17405 47-631 limits assumed): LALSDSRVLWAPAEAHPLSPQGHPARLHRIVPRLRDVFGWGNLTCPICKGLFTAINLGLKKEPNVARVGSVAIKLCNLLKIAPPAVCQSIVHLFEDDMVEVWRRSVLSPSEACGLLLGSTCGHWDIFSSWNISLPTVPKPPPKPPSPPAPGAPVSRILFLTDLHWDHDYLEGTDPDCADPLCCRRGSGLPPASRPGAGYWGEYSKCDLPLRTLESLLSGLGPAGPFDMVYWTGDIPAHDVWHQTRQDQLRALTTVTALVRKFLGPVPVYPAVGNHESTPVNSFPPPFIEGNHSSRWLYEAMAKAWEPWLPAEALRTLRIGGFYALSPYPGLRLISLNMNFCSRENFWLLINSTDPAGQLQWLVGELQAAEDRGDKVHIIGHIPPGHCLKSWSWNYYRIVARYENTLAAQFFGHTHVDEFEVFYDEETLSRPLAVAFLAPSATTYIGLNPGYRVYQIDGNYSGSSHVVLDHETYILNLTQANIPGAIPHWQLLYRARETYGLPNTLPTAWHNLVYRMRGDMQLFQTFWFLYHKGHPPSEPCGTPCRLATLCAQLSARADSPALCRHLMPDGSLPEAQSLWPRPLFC
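Fluorescence read-out (Ex 386 nm, Em 447 nm) after stopping the reaction at pH 10. Enzyme: ASM from human placenta; substrate HMU-PC0, 9 uM final; 60 min, 37 °C. Compound preincubation 10 min, ambient temperature.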
TDP1 cell CPT: growth inhibition of DT40 Tdp1-/-;hTDP1 cells with camptothecin (screen for TDP1 inhibitors); Potency, µM (doses to about 46.2 µM), for the others: at the highest dose activity change, negative = growth inhibition, actives largely listed as inhibitors; actives 12% (n = 420,000); chicken DT40 Tdp1-/-;hTDP1 cells + 20 nM CPT, ATP luminescence, 48 h; note: potency is the fitted concentration of half-maximal effect; % is set by controls: 0 for no effect and ±100 for the full control effect; nearly all actives have a fitted effect of over 55% in size
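Chicken DT40 Tdp1-/- cells complemented with human TDP1, 400 cells/well, exposed to compounds plus 20 nM camptothecin for at least 48 h at 37 C; viability read as ATP content by CellTiter-Glo luminescence.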
TGFb SMAD3 inh: inhibitors of TGF-b signaling. AID 588855. Potency, µM (doses to about 46.1 µM), without a hit: top-dose activity, negative = inhibition, most hits filed as inhibitors. HepG2 CAGA-GFP TGF-b/SMAD3 reporter, GFP fluorescence, 18 h; TGF-beta stimulated, 500 pg/mL final. actives 1.2% (n = 410,000); note: potency is the fitted concentration of half-maximal effect; % is set by controls: 0 for no effect and ±100 for the full control effect; nearly all actives have a fitted effect of over 65% in size
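Inhibition of TGF-beta-driven CAGA-GFP reporter expression in HEPG2 cells is measured by cellular GFP fluorescence after 18 h stimulation with 500 pg/mL recombinant TGF-beta in 1% FBS medium at 37 degrees C.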
HepG2 viability: kills HepG2 cells in TGF-b inhibitor counter-screen; HepG2 CAGA-GFP viability, ATP luminescence, 18 h; Potency, µM (highest dose often 46.1 µM), for inactives: top-dose activity change, negative = cytotoxicity, actives largely listed as cytotoxic; actives 0.76% (n = 410,000); AID 588856; note: potency is the fitted concentration of half-maximal effect
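HepG2 CAGA-GFP cells (1000/well, DMEM with 1% FBS) received compound, then TGF-beta at 500 pg/mL final, and were incubated 18 hours at 37 degrees C. Viability was read by CellTiter-Glo luminescence. Media-only wells were set as complete cell-killing and DMSO as no toxicity.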
The depositor's hits bear a star; i = inactive; ? = inconclusive; . = no result given; [ ] = dose if it differs, or a comment. Compounds with a hit are over-represented: about 19% of the library has one in this group of screens. Unless noted, calls come from the whole dose curve; as a rule, active = well fitted curve in the direction sought with a large enough effect; inconclusive = small, poorly fitted or top-dose-only effect, or another doubt; inactive = no such curve, though single readings can be large; an effect the other way counts as inactive or inconclusive.

SMILES	IL1B secr inh	TDP1 cell noCPT	S-ASM inh	TDP1 cell CPT	TGFb SMAD3 inh	HepG2 viability
Cc1cccc(CN(C(=S)Nc2c(C)cccc2C)c2cccnc2)c1	-4.1	?	1.7%	-13.1%	-5.7%	-15.4%
COc1nnc(-c2ccc(N3CCCCC3)c(NC(=O)COc3ccccc3)c2)c2ccccc12	9.5	21.6%	-2.6%	-3.4%	3.8%	2.1%
CCOCCCNC(=O)Nc1cc(C(=O)NCc2ccc(C(C)C)cc2)ccc1N1CCCC1	.	?	.	25.9µM*	?	-11.7%
N#Cc1cccc(C(=O)N(CCc2ccccc2)Cc2cccs2)c1	-4.8	25.9µM*	-2.9%	?	14.8%	-2.2%
CCCCCCCN1C(Nc2ccccc2)=NC[C@@H]1CC(C)C	-77.8*	16.4µM*	-6.3%	11.6µM*	?	-38.1%
CC[C@H](C)[C@H]1CNC(=S)N1CC1CCN(CCCCc2ccccc2)CC1	?	-25.4%	0.6%	-5.7%	-1.8%	-12.7%
Cc1nnc(NC(=O)CSc2nccn2Cc2ccc(Cl)cc2)s1	.	?	.	?	2.8%	-6.7%
COc1cc(C)c(S(=O)(=O)Nc2cccc(-c3ccc(N4CCCC4)nn3)c2)cc1C	.	-36.1%	.	?	-29.6%	-20.6%
CC1=NN2C(=N)/C(=C\c3cc(C)n(-c4ccc(C)cc4)c3C)C(=O)N=C2S1	16.2	-15.5%	49.0%	-10.1%	2.7%	1.1%
O=C(c1cccnc1)N1CCCc2ccccc21	0.0	1.7%	4.4%	1.8%	-10.2%	1.4%
CC(C)CC1NC(=O)c2cc3ccccc3cc2-n2c1nc1cc(Cl)ccc1c2=O (stereo not drawn)	73.3	18.4µM*	.	?	12.3%	-5.0%
COc1ccc(CCNc2ncnc3sc(C(=O)N4CCCCC4)c(C)c23)cc1OC	.	18.4µM*	.	0.4%[9.04 µM]	.	.
CN1CCN(C(=O)c2ccc3c(c2)N(Cc2c(F)cccc2Cl)C(=O)c2ccccc2S3)CC1	.	23.1µM*	.	?	?	-40.7%
CCCCCCCCN1[C@@H](CC(=O)O)c2cc(C(F)(F)F)ccc2S1(=O)=O	7.9	?	2.4%	?	11.2µM*	-39.0%
COc1ccc(Nc2cc(C)c3ccc(O)cc3n2)cc1	-50.2*	16.4µM*	25.4%	23.1µM*	?	-40.6%
CCOC(=O)N1CCN(C(=O)c2cc(-c3ccncc3)nc3ccccc23)CC1	12.6	5.8µM*	-0.5%	5.8µM*	-13.7%	-27.7%
O=C(Nc1ccc(OC(F)(F)F)cc1)N1CCc2nc(NCc3cccc(Oc4ccccc4)c3)ncc2C1	-21.9	20.6µM*	.	18.4µM*	?	-18.2%
O=C(c1ccccc1)c1cc[n+]([O-])cc1	11.1	-4.9%	-0.5%	-0.8%	-2.3%	5.7%
COc1ccc(-c2nc3cc(C)ccn3c2NC(=O)c2ccc(F)cc2)cc1	.	?	.	-6.9%	-24.0%	-14.0%
Cc1ccc(C2=NN(C(=O)CSc3nnnn3C)C(c3ccco3)C2)cc1 (stereo not drawn)	?	?	4.9%	13µM*	?	-22.1%
CCc1nnc(NC(=O)CSc2nnc(-c3ccncc3)n2C)s1	0.1	-13.3%	6.6%	-6.7%	-16.5%	0.2%
CCc1ccc(C2CC3C(CN2S(=O)(=O)c2ccc(C)cc2)[C@@H](O)C[C@@H](c2ccc(CC)cc2)N3S(=O)(=O)c2ccc(C)cc2)cc1 (stereo partly drawn)	9.7	?	.	?	.	.
